# Where “and” joins values, the source holds several entries; their conditions need not be identical. Identical values can stand only once. The panel holds about 79,000 compounds, 15% with a hit somewhere; the sample as a whole holds those more often. Unmarked numbers belong to inactive results. Calls of active or inactive are those of the source. No stated cut-off is given here; in the data, active means growth inhibition above about 70%; inactive means the rest.
# Assay: NCI Yeast Anticancer Drug Screen. Data for the rad50 strain (AID 155);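 further: 0% = growth of vehicle-only cultures of the same strain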
# Details: S. cerevisiae rad50 strain growth inhibition; at 50.0 µM; active compounds read high
# In short: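 Genetically altered yeast (DNA repair pathway); compound treatment; growth inhibition vs vehicle ctrl.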
row,SMILES,growth inhibition
1,O=C1NC(=O)C(c2ccsc2)C(=O)N1,-20.6%
2,[NH-]C(CO)C(=O)O.[NH-]C(CO)C(=O)O.[Pd+2] (stereo not given),-8.55%
3,CCc1ccc(OP(=O)(Oc2cc(C)cc(C)c2)Oc2cc(C)cc(C)c2)cc1,-27.9%
4,Cc1cccc(C)c1OCC1=NCCN1,4.75%
5,ClCCN(CCCl)c1ccc(CCN2CCOCC2)cc1,46.2%
6,Cn1c(O)c(C=N)c(=O)n(C)c1=O,15.1%
7,CC(C(O)c1cccnc1)[N+](=O)[O-] (stereo not given),-21.8%
8,CN1CCC2=C(c3ccccc3)c3ccccc3C2C1 (stereo not given),10.3%
9,Cc1nn[n-]n1.N.N.N.N.N.[Cl-].[Co+3],4.25%
10,C/C(=C\COc1ccc2ccc(=O)oc2c1)C1=CC(=O)C(C)(C)O1,-2.65%
11,CN(Cc1cnc2nc(N)nc(N)c2n1)c1ccc(C(=O)NC(CCC(=O)NC(CC(P(=O)(O)O)P(=O)(O)O)C(=O)O)C(=O)O)cc1 (stereo not given),-19.6%
12,Cc1ccc(N)c(N)c1,18.6% and 6.85%
13,COc1ccc2ccc3oc([N+](=O)[O-])cc3c2c1,14.8%
14,NCCN.NCCN.[Cl-].[O]=[Re]=[O],-8.05%
15,CC(=O)O,2.15%
16,CCCC1(CCS)C(=O)NC(=O)NC1=O,-12.9%
17,Cc1cc(N(CCCl)CCCl)ccc1C=N/C(C#N)=C(\N)C#N,2.05%
18,O=C1CCP(c2ccccc2)(c2ccccc2)(c2ccccc2)O1,34.9%
19,CO[C@H]1Nc2c(ccc(C)c2O)C(=O)N2C=C(/C=C/C(N)=O)C[C@@H]12,89.2% (active)
20,CC12CCC3C(=CC=C4CC(O)CCC43C)C1CCC2=O (stereo not given),1.9% and 14.2%

row,SMILES,growth inhibition
1,Fc1ccc(C2(N3CCC4(CC3)OCCO4)CCCCC2)cc1,-8.05%
2,CC1CCCN(C(c2ccccc2)C(O)c2ccccc2)C1 (stereo not given),5.9%
3,COc1cc[c]([Pb]([c]2ccc(Cl)cc2)([c]2ccc(Cl)cc2)[c]2ccc(OC)cc2)cc1,-13.4%
4,CCN(CCCl)c1cccc(NC(=O)c2ccc(C(=O)Nc3cccc(CN(C)C)c3)cc2)c1,5.55%
5,N.N.N.N.[Co+3].[O-][Cl+3]([O-])([O-])[O-].[OH3+].[OH3+],-25.4%
6,N#C[C@H](OC1OC(COC2OC(CO)C(O)C(O)C2O)C(O)C(O)C1O)c1ccccc1 (stereo not given in full),-34.5%
7,CN1c2ccccc2NP1(=S)c1ccccc1 (stereo not given),69.5%
8,C[n+]1ccccc1-c1ccc[n+](CCCC[n+]2cccc(-c3cccc[n+]3C)c2)c1,-8.5%
9,O=P(O)(OCCc1ccccc1)Oc1ccccc1O,-6.05%
10,COc1cc([C@@H]2c3cc(O)c(OC)cc3C[C@H]3C(=O)OC[C@@H]23)ccc1O,20.1%
11,c1ccc2c(c1)ccc1[s+]cccc12,69.4%
12,CC1CC2CCC1(CO)CN2 (stereo not given),-0.45%
13,CN(C)c1c2c(=O)n(C)c(=O)n(C)c2nc2cccc[n+]12,21.9%
14,CC(C)N(C#N)C(C)C,16.6%
15,C1CC[N-]CC1.CC(=N\O)/C(C)=N/O.CC(=N\O)/C(C)=N/O.C[CH-]C(C)O.[Co+2],-2%
16,OC1(CN2CCCCC2)N=C(c2ccccc2)c2ccsc2-n2cccc21 (stereo not given),-19.6%
17,NCCN.NCCN.O=C([O-])CCl.O=C([O-])CCl.[Co+3].[O-][Cl+3]([O-])([O-])[O-],-23.8%
18,CN(C)P(=S)(N(C)C)N1CCOCC1,-7.6%
19,CC(=N\O)/C(C)=N/O.CC(=N\O)/C(C)=N/O.[Ni],-5.1%
20,COP(=O)(O)NC(C)=O,13.7%

# Assay: NCI Yeast Anticancer Drug Screen. Data for the mec2-1 strain (AID 157)
# Details: S. cerevisiae mec2-1 strain, at 50.0 µM, active compounds read high
# In short: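 mec2-1 yeast strain, carrying an alteration in DNA damage repair or cell cycle control, was exposed to compounds; growth inhibition was measured relative to vehicle-treated controls.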
row,SMILES,growth inhibition
1,O=C1NC(=O)C(c2ccsc2)C(=O)N1,-2.25%
2,[NH-]C(CO)C(=O)O.[NH-]C(CO)C(=O)O.[Pd+2] (stereo not given),-3.9%
3,CCc1ccc(OP(=O)(Oc2cc(C)cc(C)c2)Oc2cc(C)cc(C)c2)cc1,-12.9%
4,Cc1cccc(C)c1OCC1=NCCN1,14.3%
5,ClCCN(CCCl)c1ccc(CCN2CCOCC2)cc1,15.9%
6,Cn1c(O)c(C=N)c(=O)n(C)c1=O,5.4%
7,CC(C(O)c1cccnc1)[N+](=O)[O-] (stereo not given),-4.35%
8,CN1CCC2=C(c3ccccc3)c3ccccc3C2C1 (stereo not given),-0.55%
9,Cc1nn[n-]n1.N.N.N.N.N.[Cl-].[Co+3],6.3%
10,C/C(=C\COc1ccc2ccc(=O)oc2c1)C1=CC(=O)C(C)(C)O1,-17.2%
11,CN(Cc1cnc2nc(N)nc(N)c2n1)c1ccc(C(=O)NC(CCC(=O)NC(CC(P(=O)(O)O)P(=O)(O)O)C(=O)O)C(=O)O)cc1 (stereo not given),-14.6%
12,Cc1ccc(N)c(N)c1,-5% and -3.75%
13,COc1ccc2ccc3oc([N+](=O)[O-])cc3c2c1,25.7%
14,NCCN.NCCN.[Cl-].[O]=[Re]=[O],-8.55%
15,CC(=O)O,-13%
16,CCCC1(CCS)C(=O)NC(=O)NC1=O,-33.7%
17,Cc1cc(N(CCCl)CCCl)ccc1C=N/C(C#N)=C(\N)C#N,-9.05%
18,O=C1CCP(c2ccccc2)(c2ccccc2)(c2ccccc2)O1,11.8%
19,CO[C@H]1Nc2c(ccc(C)c2O)C(=O)N2C=C(/C=C/C(N)=O)C[C@@H]12,91.5% (active)
20,CC12CCC3C(=CC=C4CC(O)CCC43C)C1CCC2=O (stereo not given),17.2% and 0.65%

row,SMILES,growth inhibition
1,Fc1ccc(C2(N3CCC4(CC3)OCCO4)CCCCC2)cc1,9%
2,CC1CCCN(C(c2ccccc2)C(O)c2ccccc2)C1 (stereo not given),1.35%
3,COc1cc[c]([Pb]([c]2ccc(Cl)cc2)([c]2ccc(Cl)cc2)[c]2ccc(OC)cc2)cc1,-8.95%
4,CCN(CCCl)c1cccc(NC(=O)c2ccc(C(=O)Nc3cccc(CN(C)C)c3)cc2)c1,-6.3%
5,N.N.N.N.[Co+3].[O-][Cl+3]([O-])([O-])[O-].[OH3+].[OH3+],-1.15%
6,N#C[C@H](OC1OC(COC2OC(CO)C(O)C(O)C2O)C(O)C(O)C1O)c1ccccc1 (stereo not given in full),-34.6%
7,CN1c2ccccc2NP1(=S)c1ccccc1 (stereo not given),80% (active)
8,C[n+]1ccccc1-c1ccc[n+](CCCC[n+]2cccc(-c3cccc[n+]3C)c2)c1,-1.8%
9,O=P(O)(OCCc1ccccc1)Oc1ccccc1O,-4.55%
10,COc1cc([C@@H]2c3cc(O)c(OC)cc3C[C@H]3C(=O)OC[C@@H]23)ccc1O,-13.7%
11,c1ccc2c(c1)ccc1[s+]cccc12,23.2%
12,CC1CC2CCC1(CO)CN2 (stereo not given),2.3%
13,CN(C)c1c2c(=O)n(C)c(=O)n(C)c2nc2cccc[n+]12,22.9%
14,CC(C)N(C#N)C(C)C,-0.75%
15,C1CC[N-]CC1.CC(=N\O)/C(C)=N/O.CC(=N\O)/C(C)=N/O.C[CH-]C(C)O.[Co+2],-7.15%
16,OC1(CN2CCCCC2)N=C(c2ccccc2)c2ccsc2-n2cccc21 (stereo not given),-22.6%
17,NCCN.NCCN.O=C([O-])CCl.O=C([O-])CCl.[Co+3].[O-][Cl+3]([O-])([O-])[O-],3.45%
18,CN(C)P(=S)(N(C)C)N1CCOCC1,-13.3%
19,CC(=N\O)/C(C)=N/O.CC(=N\O)/C(C)=N/O.[Ni],3.6%
20,COP(=O)(O)NC(C)=O,-23.9%
